Results taken from PubChem BioAssay (EPA / NIEHS).
Active and inactive are the calls of the source. The calls were made as follows: active = hit-call score of the fitted dose curve at least 0.9, where 1 is the maximum; inactive = score below 0.9.

Each molecule was assayed on Urokinase-type plasminogen activator receptor (uPAR), PLAUR (gene 5329) (assay: BSK_4H_uPAR: BioMAP Diversity Plus: 4H Assay for Urokinase-type plasminogen activator receptor (uPAR) Biomarker Activity (AID 2283030)). Conditions: primary human endothelial cells (HUVEC); actives raise or lower the signal.
How it was run: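 HUVEC, 24 h post-dose; uPAR by ELISA; bidirectional fit vs DMSO baseline.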
CC1(C)C(C=C(Cl)Cl)C1C(=O)OCc1cccc(Oc2ccccc2)c1 (centres undefined) was tested, and the outcome was “inactive”. For CCN(Cc1c(F)cccc1Cl)c1c([N+](=O)[O-])cc(C(F)(F)F)cc1[N+](=O)[O-], the outcome was “inactive”. With COCCO the outcome was “inactive”. With COc1c(Cl)ccc(Cl)c1C(=O)O the outcome was “inactive”. In the case of CCCN(CCC)C(=O)SCC, the outcome is reported as “inactive”. For CCCCOC(=O)[C@@H](C)Oc1ccc(Oc2ccc(C(F)(F)F)cn2)cc1, the outcome was “inactive”. With c1ccc2[nH]c(-c3cscn3)nc2c1 the outcome was “inactive”. In the case of COC(=O)c1ccccc1S(=O)(=O)NC(=O)Nc1nc(OC(F)F)cc(OC(F)F)n1, the outcome is reported as “inactive”. CCCCCOC(=O)COc1cc(N2C(=O)C3=C(CCCC3)C2=O)c(F)cc1Cl was tested, and the outcome was “inactive”. In the case of O=C(O)c1ccccc1, the outcome is reported as “inactive”. With CCCCCCC(C)OC(=O)COc1nc(F)c(Cl)c(N)c1Cl (centres undefined) the AC50 was 31.2 µM (active). In the case of COC(=O)c1ccccc1C(=O)O, the outcome is reported as “inactive”. In the case of CCCOC(=O)NCCCN(C)C, the outcome is reported as “inactive”. In the case of CC(=O)[C@H]1CC[C@H]2[C@@H]3CCC4=CC(=O)CC[C@]4(C)[C@H]3CC[C@]12C, the AC50 is reported as 10 µM (active). CCOC(=O)C(C)Oc1ccc(Oc2nc3ccc(Cl)cc3o2)cc1 (centres undefined) was tested, and the outcome was “inactive”. For C[C@]12CC[C@@H]3c4ccc(O)cc4C[C@@H](CCCCCCCCCS(=O)CCCC(F)(F)C(F)(F)F)[C@H]3[C@@H]1CC[C@@H]2O (some centres undefined), the AC50 was 12.4 µM (active). With COC(=O)c1ccc(CNS(C)(=O)=O)cc1S(=O)(=O)NC(=O)Nc1nc(OC)cc(OC)n1 the outcome was “inactive”. With COC(=O)c1cccc(C)c1S(=O)(=O)NC(=O)Nc1nc(OCC(F)(F)F)nc(N(C)C)n1 the outcome was “inactive”. With CCOC(=O)c1ccc(O)cc1 the outcome was “inactive”. CCCCC(CC)COC(=O)c1ccccc1C(=O)O (centres undefined) was tested, and the outcome was “inactive”. In the case of O=C(c1ccccc1)C1CCCCC1, the outcome is reported as “inactive”. In the case of CCOC(=O)COc1cc(-n2ncc(C(F)(F)F)c(C)c2=O)c(F)cc1Cl, the outcome is reported as “inactive”. For O=C(Nc1ccc([N+](=O)[O-])cc1Cl)c1cc(Cl)ccc1O, the AC50 was 0.148 µM (active). CCN(CC)C(=O)c1cccc(C)c1 was tested, and the outcome was “inactive”. For C#CCOC(=O)[C@@H](C)Oc1ccc(Oc2ncc(Cl)cc2F)cc1, the outcome was “inactive”. In the case of CC(C)CCCCCCc1ccc(O)cc1, the AC50 is reported as 9.57 µM (active). With COC(=O)c1c(Cl)nn(C)c1S(=O)(=O)NC(=O)Nc1nc(OC)cc(OC)n1 the outcome was “inactive”. For CC(=O)S[C@@H]1CC2=CC(=O)CC[C@]2(C)[C@H]2CC[C@@]3(C)[C@@H](CC[C@@]34CCC(=O)O4)[C@H]12, the outcome was “inactive”. For O=C(O)C1(C(=O)Nc2ccc(Cl)cc2Cl)CC1, the outcome was “inactive”.
